Values joined by “and” are separate entries in the source; they are usually repeats but may differ in a detail not shown here. Equal values may be shown once. Results filed as inconclusive are left out. A number with no mark means an inactive call. No stated cut-off is given here; in the data, active means percent of DMSO control GFP below about 86%; inactive means the rest, inconclusive results apart. Peptide text beside a SMILES is read from it.
Experiment: yeast TOR pathway RPL19A-GFP modulators, primary screen, cell-based, S. cerevisiae, multiplex flow cytometry (AID 1862);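 further: lower values mimic rapamycin by blocking the RPL19A rise seen in DMSO cells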
Settings: S. cerevisiae RPL19A-GFP strain, flow cytometry fluorescence, 3 h; at 10 µM; stronger effect = lower value
In the case of `CC(C)(C)OC(=O)N1CC(O)CC1C(=O)OCC(=O)c1ccc(Cl)cc1` (centres undefined), the percent of DMSO control GFP was 105%. Work on `O=C(O)c1ccc(OCCn2ccnc2)cc1` yielded a percent of DMSO control GFP of 103%. `CCOc1ccc2ccccc2c1CNc1nnnn1C` gave a percent of DMSO control GFP of 102%. For `COc1ccccc1N1C(=O)C2CC(C)=C(C)CC2C1=O` (centres undefined), the percent of DMSO control GFP was 103%. Work on `Cc1coc2c1c(C)cc1oc(=O)c(Cc3ccccc3)c(C)c12` yielded a percent of DMSO control GFP of 100%. Compound `COc1cc2c3c(c1)C(C)CC(C)(C)N3C(=O)C2=O` (centres undefined) has a percent of DMSO control GFP of 92.4%. With `NS(=O)(=O)c1cc2c(cc1Cl)NCNS2(=O)=O` the percent of DMSO control GFP was 99.7%. For `O=C(O)C1Cc2ccccc2CN1S(=O)(=O)c1ccccc1` (centres undefined), the percent of DMSO control GFP was 98.8%. With `COc1cccc(C2CC(=O)C3=C(C2)Nc2ccccc2N(C(=O)CCC(=O)O)C3c2ccc(F)cc2)c1` (centres undefined) the percent of DMSO control GFP was 95%. Compound `CCC(C(=O)Nc1ccc2c(c1)OCCO2)c1ccccc1` (centres undefined) has a percent of DMSO control GFP of 103%. `COc1ccc(C2C(C(=O)c3ccco3)=C(O)C(=O)N2CC2CCCO2)cc1` (centres undefined) showed a percent of DMSO control GFP of 102%. `C=CCNC(=O)c1ccc(-c2cccc([N+](=O)[O-])c2)o1` gave a percent of DMSO control GFP of 98.8%. In the case of `CC12CCC(C(=O)N(CCC#N)CCC#N)(CC1=O)C2(C)C` (centres undefined), the percent of DMSO control GFP was 100%. Work on `CC(=O)c1c(C)c(C)c2n1CCn1c(C)ccc1-2` yielded a percent of DMSO control GFP of 105%. `COc1cc2cc(C)nc(Cc3cccc4ccccc34)c2cc1OC` showed a percent of DMSO control GFP of 102%. `Cc1oc2cc(O)cc(O)c2c(=O)c1-c1ccc2c(c1)OCCCO2` gave a percent of DMSO control GFP of 95.6%. Compound `O=CNC1CCCc2c1[nH]c1ccc(Cl)cc21` (centres undefined) has a percent of DMSO control GFP of 101%. Work on `COc1ccc2cc(C3(C)NC(=O)NC3=O)ccc2c1` (centres undefined) yielded a percent of DMSO control GFP of 95.8%. For `CC1(C)CC(=O)c2c(nc3ccccc3c2N)C1`, the percent of DMSO control GFP was 105%. `Cc1ccccc1C(=O)Oc1ccc(Sc2ccc(O)cc2)cc1` gave a percent of DMSO control GFP of 103%. For `O=C(NC1CC1)C1CCN(C2CCN(C(=O)Cc3ccc(F)cc3)CC2)CC1`, the percent of DMSO control GFP was 94.6%. `CCc1cc(/C(Cc2ccccn2)=N\O)c(O)cc1O` showed a percent of DMSO control GFP of 99.1%. In the case of `CC(=O)NC(CC(C)C)C(=O)NC(Cc1ccccc1)C(N)=O` (stereo not drawn) (Ac-Leu-Phe-NH2; configuration not given here), the percent of DMSO control GFP was 101%. For `CN(C)c1ccc(C(CN)c2c[nH]c3ccccc23)cc1` (centres undefined), the percent of DMSO control GFP was 106%. Compound `CCn1cc(C(=O)O)c(=O)c2ccc(C)nc21` has a percent of DMSO control GFP of 99.5%. With `CN1[C@@H]2CC(OC(=O)[C@H](CO)c3ccccc3)C[C@H]1[C@@H]1O[C@@H]12` (some centres undefined) the percent of DMSO control GFP was 107% and 99.1%. For `CCOc1cc2c3c(c1)C(C)=CC(C)(C)N3C(=O)C2=O`, the percent of DMSO control GFP was 95%. With `Cc1ccc(C)c(OCCCC(C)(C)C(=O)O)c1` the percent of DMSO control GFP was 98%. For `CC1(C)C(=O)OC(C(=O)c2ccc(Cl)cc2)C(C)(C)C1=O` (centres undefined), the percent of DMSO control GFP was 103%. Work on `CC1(CC(=O)Nc2ccccc2)NC(=S)N(c2ccccc2)N1` (centres undefined) yielded a percent of DMSO control GFP of 106%. For `COc1cc2c(cc1OC)C(C)=NC1(CCCCC1)C2`, the percent of DMSO control GFP was 99.2%. `Cc1occc(=O)c1O` showed a percent of DMSO control GFP of 92.4%. Work on `COC1CCN(Cc2cn(Cc3ccccc3)nc2-c2cc3ccccc3o2)CC1` yielded a percent of DMSO control GFP of 105%. Work on `COc1cccc2c(O)cc(=O)n(C)c12` yielded a percent of DMSO control GFP of 96.9%. In the case of `CCN1C(=O)C(CC(=O)Nc2ccc(F)cc2)N(Cc2ccco2)C1=S` (centres undefined), the percent of DMSO control GFP was 99%. `O=C(Cc1ccccc1[N+](=O)[O-])NCc1ccncc1` showed a percent of DMSO control GFP of 101%. Compound `O=C1CC2(CCCC2)CC(=O)N1CCCCN1CCN(c2ncccn2)CC1` has a percent of DMSO control GFP of 102%. In the case of `CCC(=O)c1ccc(OCc2ccc(C(=O)OC)cc2)cc1`, the percent of DMSO control GFP was 104%. With `COc1cccc(NC(=O)C2CC(=O)OC23CCOC(C)(C)C3)c1` (centres undefined) the percent of DMSO control GFP was 93.7%.

From PubChem BioAssay
